From PubChem BioAssay AID623943 (Vanderbilt Specialized Chemistry Center, 2012)
Active and inactive are the calls of the source.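 How the source made its calls: active means response changes with concentration, giving a dose-dependent curve as judged by the depositor; inactive means the rest, with no dose-dependent response.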

Target: Muscarinic acetylcholine receptor M3 (Rattus norvegicus) (UniProt P08483)
Experiment: off-target potentiation of rat M3 ACh response – CHO-K1 cells, calcium fluorescence, ACh EC20, selectivity assay for M4 PAM optimization project, SAR follow-up (AID 623943)
Settings: CHO-K1 rM3, calcium fluorescence, PAM mode with ACh EC20; series mostly up to 30 µM

outcome, inactive:
Cc1nc2sc(C(=O)NCc3cccc(F)c3F)c(N)c2c(C)c1Cl
Cc1nc2sc(C(=O)NCc3ccncn3)c(N)c2c(C)c1Cl
Cc1nc2sc(C(=O)NCc3cccnc3)c(N)c2c(C)c1Cl
Cc1nc2sc(C(=O)NCCc3ccncc3)c(N)c2c(C)c1Cl
Cc1nc2sc(C(=O)NC3CC3)c(N)c2c(C)c1Cl
Cc1nc2sc(C(=O)NCc3nccs3)c(N)c2c(C)c1Cl
Cc1nc2sc(C(=O)NCc3ccccc3)c(N)c2c(C)c1Cl
Cc1nc2sc(C(=O)NCc3ccncc3)c(N)c2c(C)c1Cl
COc1ccc(C)c2sc(NC(=O)c3ccncc3)nc12
Cc1nc2sc(C(=O)NCc3ccc4c(c3)OCO4)c(N)c2c(C)c1Cl
